Hits are enriched below; roughly 5.7% of the tested compounds scored in any of these assays.
AHR act = activates the human aryl hydrocarbon receptor. P35869. activation, % at 5 µM. AHR-responsive luciferase reporter cells, luminescence. 2.5% of 320,000 active; in the data active means activation above about 47%
DAX1 inh-1 = DAX1 (NR0B1) inhibition, primary screen. HEK293T StAR-luciferase reporter, SF-1/DAX-1 repression relief. inhibition, % at 6.8 µM. 1.1% of 370,000 active. AID 652010;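 active means inhibition above the mean over all tested compounds plus 3 SD, cut at about 3.6% in these data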;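 further: higher inhibition means more luminescence from relief of DAX-1 repression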
hgDAF12 agonist = activates the H. glycines DAF-12 receptor ligand-binding domain | activation, % at 6.8 µM | 1.8% of 370,000 active | HEK293 GAL4-hgDAF12 UAS-luciferase reporter, agonist luminescence; normalized to butyrate control;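 active means activation above a cutoff set at the mean of all screened compounds plus 3 SD, cut at about 10% in these data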
DAX1 inh-2 = inhibits human nuclear receptor DAX1; inhibition, % at 6.75 µM; HEK293 Gal4-DAX1 luciferase reporter, luminescence; P51843; 0.99% of 340,000 active;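 active means inhibition above the mean over all tested compounds plus 3 SD, cut at about 4.2% in these data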;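 further: inhibition shows as a rise in luminescence from relieved DAX1 repression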
Target sequence (P51843 207-470 limits assumed): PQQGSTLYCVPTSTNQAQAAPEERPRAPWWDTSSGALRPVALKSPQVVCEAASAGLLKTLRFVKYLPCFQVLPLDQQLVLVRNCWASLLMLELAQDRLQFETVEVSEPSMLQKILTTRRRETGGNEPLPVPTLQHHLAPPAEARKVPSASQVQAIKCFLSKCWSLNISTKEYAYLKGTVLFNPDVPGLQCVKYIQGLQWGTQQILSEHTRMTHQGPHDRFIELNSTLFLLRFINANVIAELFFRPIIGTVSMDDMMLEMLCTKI
ssDAF12 agonist = activators of S. stercoralis DAF-12 nuclear receptor; AID 652126; activation, % at 6.8 µM; HEK293 ssDAF-12/GRIP1 lit1-tk-luc reporter, luminescence; % of 3 µM dafachronic acid response; 1% of 370,000 active;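 active means activation above the mean over all tested compounds plus 3 SD, cut at about 0.9% in these data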
hcDAF-12 act = activators of H. contortus DAF-12 nuclear receptor; 1.4% of 370,000 active; AID 652067; activation, % at 6.8 µM; HEK293 hcDAF-12 lit1-tk-luc reporter, luminescence; 0% DMSO, 100% Δ7-dafachronic acid;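 active means activation above the mean of all tested compounds plus 3 SD, cut at about 5.5% in these data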
Of the large screens only hits and unclear results are named; the others gave an inactive call.

COc1ccc(C(=O)CCNc2cccc(Cl)c2)cc1	none
Cc1ccc(-c2ccc(/C=N/O)o2)cc1[N+](=O)[O-]	hgDAF12 agonist 12.6
O=S1(=O)CCOC[C@H](Cc2ccccc2)N1Cc1ccccc1F	none
COc1cc2c(cc1NC(=O)CSc1nccn1C)oc1ccccc12	AHR act 77.8
CC(=O)c1ccc(NC(=O)C2CCN(S(=O)(=O)c3cccc4nonc34)CC2)cc1	none
Cc1[nH]c2ccc(C(=O)NCCN3CCCCCC3)cc2c1C	none
CCC(C)(C)NC(=O)C1CCN(c2nc(OC)nc(OC)n2)CC1	DAX1 inh-2 6.1
COc1cc(NC(=O)c2ccc(OC)c([N+](=O)[O-])c2)ccc1NC(=O)c1ccco1	AHR act 50
CC(=O)Nc1nccc(-c2cc(-c3ccccc3)no2)n1	AHR act 50 (no result: DAX1 inh-1, hgDAF12 agonist, DAX1 inh-2, ssDAF12 agonist, hcDAF-12 act)
O=C(O)CN1C(=O)/C(=C2\SC(=S)N(C(Cc3ccccc3)C(=O)O)C2=O)c2ccccc21 (stereo not drawn)	ssDAF12 agonist 1.2, hcDAF-12 act 6.4
COC(=O)Nc1ccc2c(c1)ncn2C1CCCCC1	AHR act 66
COc1ccccc1C(=O)Nc1cc(C)ccc1NC(=O)c1ccco1	AHR act 65
Cc1cccc2c1-c1sc(C(=O)Nc3ccccc3N3CCN(C)CC3)cc1CO2	none
O=C(Nc1nc2ccc(Cl)cc2s1)c1ccc(Br)o1	none
CC(C)CC1Nc2ncnc(N3CCN(c4ccccc4)CC3)c2N(Cc2ccc(Br)cc2)C1=O (stereo not drawn)	none
COC(=O)[C@]12C[C@H](CC(=O)NCCC(C)C)C(=O)N(Cc3ccc4c(c3)OCO4)C1=C[C@H](COCc1ccccc1)O[C@@H]2C	none (no result: AHR act, DAX1 inh-2)
COc1ccc(N2C(=O)CN=C2Nc2nc(C)cc(C)n2)cc1	AHR act 76.2
CC1CCCC(C)N1CCCNC(=O)CN1C(=O)c2cccnc2Oc2ccc(Cl)cc21 (stereo not drawn)	none
CCOC(=O)C[C@H]1c2ccc(C(F)(F)F)cc2S(=O)(=O)N1C(C)(C)C	none
O=c1cc(-c2ccccc2)oc2ccc(Cl)cc12	DAX1 inh-1 3.9 (no result: AHR act)
CCC(=O)c1coc2ccc(O)cc12	none
O=C(CC1Nc2ccccc2NC1=O)NCCc1ccccc1 (stereo not drawn)	AHR act 48.7
C=CCSc1nnc(-c2cccnc2)o1	none
O=c1[nH]c(CS(=O)(=O)c2ccccc2)nc2ccccc12	AHR act 74
CC1CCN(c2nc3c(c(=O)[nH]c(=O)n3C)n2CC(C)CSc2nnnn2-c2ccccc2)CC1 (stereo not drawn)	none
COc1ccc(-c2cc3ccccc3n2CC(O)Cn2nc(C)cc2C)cc1 (stereo not drawn)	none
CCC(C)NC(=O)c1cc2cc3ccc(OC)cc3nc2s1 (stereo not drawn)	DAX1 inh-1 3.8, ssDAF12 agonist 1.4
CC(C)(C)c1ccc(-c2cc(NC(=O)Cc3c[nH]c4ccccc34)ccc2Nc2cccnc2)cc1	ssDAF12 agonist 1.7 (no result: AHR act, DAX1 inh-2)
O=C(NCCc1ccccc1)C1CCCN1C(=O)Nc1ccc(F)cc1 (stereo not drawn)	DAX1 inh-2 5.1
COC(=O)c1ccc(/C=N/Nc2nc3ccccc3[nH]2)cc1	AHR act 48.1
COc1ccccc1C(CNC(=O)c1cccc(S(=O)(=O)NCc2ccccc2)c1)N(C)C (stereo not drawn)	DAX1 inh-2 4.8
C=CCc1ccccc1OCCSc1nc2ccc([N+](=O)[O-])cc2s1	AHR act 56, ssDAF12 agonist 2.0
O=C1C/C(=C\c2c(F)cccc2Cl)N2CCC1CC2	none
Clc1cccc(N/N=C/c2ccc(N3CCOCC3)cc2)c1	none
O=C(c1ccc2[nH]ccc2c1)N1CCCC(Nc2ccccc2)C1 (stereo not drawn)	none
N#Cc1c2c(c(Nc3ccc(F)cc3)n3c1nc1ccccc13)CCCC2	hgDAF12 agonist 11 (no result: AHR act)
CCCC(=O)Nc1nc(C)c(-c2csc(Nc3ccc(Cl)cc3)n2)s1	AHR act 65
Cc1ccc(CNc2ccc3c(c2)ncn3C(C)(C)C)cc1	DAX1 inh-1 4.1, DAX1 inh-2 6.6
O=C(O)c1ccc(/C=N/Nc2nnnn2-c2ccccc2)cc1	ssDAF12 agonist 1.6
N#Cc1cn(CCOc2ccccc2F)c2ccccc12	AHR act 49
FC(F)(Cl)c1nnc2ccc(Cl)nn12	none
COc1ccc(Cl)cc1C(=O)Nc1cccnc1Cl	none
FC(F)(F)c1ccc(NCCc2ccccc2)nc1	DAX1 inh-2 5.1
COc1ccc(CCNC(=O)CN2C(=O)C(=O)N(C3CCCC3)C2=O)cc1OC	ssDAF12 agonist 1.3

Bioassay records deposited in PubChem by The Scripps Research Institute Molecular Screening Center.
